Measurements reported in ChEMBL document CHEMBL4513216, “Probing the Open Global Health Chemical Diversity Library for Multistage-Active Starting Points for Next-Generation Antimalarials” (ACS Infect Dis, 2020).
In all, about 65,000 compounds went through this assay and about 2,100 (3.2%) showed an effect of 50% or more. The median lay at about -52%. The list comes from a sample in which strong results are over-represented; it also holds similar structures and randomly drawn compounds.

test system: Plasmodium falciparum; experiment: Screen against P. falciparum Asexual Blood Stage (ABS), at 5uM; format: functional, Dd2; details: tested at 5 uM

Row | SMILES | INHIBITION [%]
1 | CC(C)c1nc(N2CCC(N3CCCC(O)C3)CC2)c2cnn(C)c2n1 (stereo not given) | -33.8
2 | Cc1csc2c(N3CCC(NCCCc4cnn(C)c4)CC3)ncnc12 | -10.6
3 | CS(=O)(=O)NCCN(CCCO)C1CCc2ccccc21 (stereo not given) | -55.5
4 | COc1cc(CNCc2ccc(C(C)O)cc2)cc2c1OCO2 (stereo not given) | 9.88
5 | COCC1c2nnn(C)c2CCN1C(=O)CCc1cccc(OC)c1 (stereo not given) | -85.3
6 | CN(CCc1ncnn1C1Cc2ccccc2C1)C1CCS(=O)(=O)C1 (stereo not given) | -63.2
7 | COc1cccc(-c2cccc(CN3C[C@H]4CC[C@@H](C3)N(C)C4=O)c2)c1 | 13.1
8 | CN(Cc1ccco1)C1CCC12CCN(C(=O)c1ccco1)CC2 (stereo not given) | -9.15
9 | NC(=O)CC1CCN(C(=O)c2cccn2Cc2cccs2)CC1 | -68.7
10 | Cc1nnc(CN2C[C@@H]3CC[C@H]2CN(C2Cc4ccccc4C2)C3)o1 | 38.4
11 | Cc1csc(N2CCN(C(=O)NCCNc3ncccn3)CC2)n1 | -162
12 | CC(C)(CNC(=O)COc1cccc(F)c1)C(N)=O | 60.6
13 | Cc1cc(C)c(CNC(=O)NCCC2CCCO2)c(=O)[nH]1 (stereo not given) | 20.5
14 | CCOc1cccc(C(=O)Nc2ccncc2)c1 | -39.7
15 | COC1CCN(CCNc2ncc(Br)cc2C)CC1 | 60.6
16 | CCN(CC)S(=O)(=O)N1CC[C@H](c2ccccc2)[C@H]2NCCCC[C@H]21 | 57.7
17 | CCn1nnc2c1C(COCC(=O)N(C)C)CN(Cc1ccoc1)C2 (stereo not given) | -97.7
18 | COc1ccc(CCN2CCCC(CN(C)Cc3ccc(C)o3)C2)cc1 (stereo not given) | -45.9
19 | CN(C)[C@@H]1CN(Cc2ccccn2)C[C@H]1c1cn(C)c2ccccc12 | 52.6
20 | Cn1cc(C(=O)NCc2cn3c(n2)CN(C2CCOCC2)CC3)cn1 | -26.8
21 | Cc1noc(C)c1C(=O)N1Cc2ncn(C)c2C(COCC2CC2)C1 (stereo not given) | -98.5
22 | CCCn1nnc2c(sc3nc(N4CCOCC4)c4c(c32)CCC4)c1=O | -102
23 | Clc1ccc(CN2CCc3c(ncn3C3CC3)C2)c2ncccc12 | 30.3
24 | O=C(C1CCOC1)N1CC2(CCN(c3ccccc3)C2)C1 (stereo not given) | -3.52
25 | CC(C)Oc1ncnc2c1CCN(Cc1cccs1)CC2 | -52.8
26 | CN(CCc1ccncc1)CCc1nccs1 | -102
27 | Cc1nnc(N2C[C@H]3OCC[C@H]3[C@H](C(=O)NCC3CC3)C2)s1 | 4.38

Row | SMILES | INHIBITION [%]
28 | Cc1noc(C)c1CN1Cc2cnn(C)c2C(COCC2CC2)C1 (stereo not given) | -81.3
29 | CCCn1nccc1-c1cc(C2CCN(S(C)(=O)=O)CC2)ccn1 | -114
30 | c1cnc(-c2nc(CN3CCCC(N4CCCC4)C3)cs2)nc1 (stereo not given) | 51.7
31 | Cc1nc(-c2cccnc2)ncc1C(=O)N1CCC(C(C)N(C)C)CC1 (stereo not given) | -79.6
32 | CC(C)c1ccc(CN2CCC(CNS(=O)(=O)C3CC3)C2)cc1 (stereo not given) | 59.4
33 | O=C(O)Cn1ccc(=O)c2ccccc21 | -123
34 | COc1cccc(-c2cc(NCC(=O)O)nc3[nH]ccc23)n1 | -47
35 | Cn1ncc2c(NCCC34CCCN3CCC4)nc(C3CCCC3)nc21 | 63.3
36 | O=C(CN1CCCC1c1cccs1)N1CCc2sccc2C1 (stereo not given) | 3.62
37 | Cn1cc(N2CC3(CCN(CC4CC4)CC3)OCC2=O)cn1 | -53.1
38 | CCOCC(=O)N1C[C@@H]2CC[C@H](Oc3ccccc3)[C@@H]2C1 | -68.1
39 | CCN1CCN(CC(C)(O)c2cccc(C(F)(F)F)c2)CC1 (stereo not given) | 61.4
40 | COc1ccc(CC2(CO)CCN(c3cc(C(N)=O)ccn3)CC2)cc1 | -129
41 | O=S(=O)(c1ccccc1)N1CCC2(CCCN2Cc2ccccc2Cl)C1 (stereo not given) | -129
42 | CCc1ccc(C2CC(=O)Nc3cc(OC)c(NS(C)(=O)=O)cc32)o1 (stereo not given) | -121
43 | Cc1nn(C)cc1-c1ccnc(N(C)Cc2noc(C(C)C)n2)n1 | -32.2
44 | O=C(COc1ccc2c(c1)CCC2)NS(=O)(=O)c1cncc(Br)c1 | -108
45 | Cc1csc(NC(=O)CN2CCc3c(nc(C4CC4)n3C)C2)n1 | -122
46 | CC(C)NC(=O)C1(Cc2ccccc2-c2cncnc2)CCCNC1 (stereo not given) | -14.3
47 | CC(C)(NCc1ccc(C#N)cc1)c1ccc2c(c1)OCO2 | -0.993
48 | CNS(=O)(=O)c1ccc(CNC(=O)Nc2cn[nH]c2)cc1 | -94.2
49 | Fc1cc(Oc2ccc(C(F)(F)F)cn2)cc(F)c1CN1CCCC1 | 24.4
50 | COCCO[C@H]1CCN(Cc2ccsc2)[C@H]1Cc1cccnc1 | 14.6
51 | CC(C)[C@H]1CN(C2Cc3ccccc3C2)C[C@@H]1NS(=O)(=O)N(C)C | 61.6
52 | c1cnc(N2CCC3(CCN(CC4CCOCC4)CC3)C2)nc1 | -30.1
53 | CN(Cc1ccccn1)C(CO)c1cccc(Br)c1 (stereo not given) | -68.3
54 | COCc1nn(CC2CC2)c2c1CN(Cc1cccs1)CC2 | 50

Row | SMILES | INHIBITION [%]
55 | O=C(C1CCC1)N1CCN(Cc2ccsc2)[C@H]2CS(=O)(=O)C[C@H]21 | -87.7
56 | Cc1nc(C2(O)CCCNCC2)sc1CCOc1ccccc1 (stereo not given) | -48.5
57 | CCC(CO)N(Cc1ccsc1)Cc1cccc(O)c1 (stereo not given) | 67.6
58 | CCc1noc(CN(CC)Cc2cc3ccc(F)cc3[nH]c2=O)n1 | -9.14
59 | CN(CCc1ccncc1)Cc1c(C2CCCC2)[nH]c2ncccc12 | -56.1
60 | CN1CCCN(c2ccc(F)cc2CNC(=O)c2cccnc2)CC1 | -51.5
61 | CCn1ccnc1CN1CCN(C(C)C(=O)NC2CCCC2)CC1 (stereo not given) | 51
62 | Cc1cccc(C)c1Oc1ncccc1CNC(=O)C1COC(=O)N1 (stereo not given) | -180
63 | CC1CCCCN1C(=O)CCc1nnc(-c2ccccc2)o1 (stereo not given) | -26.9
64 | CCN1C[C@H]2[C@@H](C1)N(S(=O)(=O)c1ccccc1F)CC[C@H]2OC | 48.5
65 | c1cnc(N2CC3(CCN(CC4CCOC4)CC3)c3ccccc32)nc1 (stereo not given) | -5.4
66 | Cc1noc(CN(C)CC2CCCN(CCc3ccc(Cl)cc3)C2)n1 (stereo not given) | -72.6
67 | Cc1cccc(N2CCOCC3(C2)CN(c2cncnc2)C(=O)CO3)n1 (stereo not given) | -66.1
68 | COCCn1cnc2ccc(NC(=O)C3CC3)cc2c1=O | -76
69 | Cc1n[nH]cc1CNCc1cccc(OCC(F)(F)F)c1 | 57.9
70 | Fc1cccc(N2CCCC3(CN(Cc4cccnc4)CCO3)C2)c1 (stereo not given) | 66
71 | Cn1ncc2c(NCCn3cccc3)nc(C3CCCC3)nc21 | 9.86
72 | CC(=O)Nc1ccc(-n2cncn2)c(F)c1 | 47.2
73 | COC(=O)c1ccc(CNC(C)(C)c2ccccc2OC)o1 | 1.74
74 | CC(=O)N1CCCN(Cc2ccon2)c2ccccc21 | -22.6
75 | CC(C)(C)c1cc(CN2C[C@@H]3CC[C@H]2CN(Cc2cscn2)C3)n[nH]1 | 20.1
76 | CN(C(=O)Nc1ccncc1)C1CCN(c2ccc(Cl)cc2)CC1 | -10.2
77 | COc1cccc(CC(=O)N2CCCC2c2nc(C)c(C)c(O)n2)c1 (stereo not given) | -102
78 | CC(C)Nc1ncnc2c1CCN(C(=O)c1ccncc1F)CC2 | -7.41
79 | O=C(c1cnccn1)N1CCC2(CC1)CCN(Cc1ccccn1)C2=O | -85.2
80 | CCN1CCC2(C1)CN(S(=O)(=O)c1cn(C)cn1)C2 | -42.2
81 | CN(Cc1ccco1)[C@@H]1CN(Cc2cccs2)C[C@@H]2CCCO[C@@H]21 | 65.3

Row | SMILES | INHIBITION [%]
82 | COc1ccc(CN2CCC(C(N)=O)CC2)cc1SC(F)(F)F | 63.5
83 | CN(C)CCN1CCO[C@H]2CCN(C(=O)c3cccs3)CC[C@@H]21 | -47.1
84 | COc1ccc(S(=O)(=O)N2C[C@H](OC)[C@]3(CCCO3)C2)cc1 | -98.4
85 | COc1ccc(-n2cccn2)cc1S(=O)(=O)N1C[C@H](C2CC2)[C@@H](N)C1 | 58.9
86 | COc1nn(C)c2c1CCCN(C(=O)c1cccs1)C2 | -22.1
87 | COCCN(CC1CCCN(C2Cc3ccccc3C2)C1)C(=O)COC (stereo not given) | 39.5
88 | Cc1ccc(CN2CCn3c(CNS(C)(=O)=O)nnc3C2)s1 | -30.1
89 | CC(=O)N1CCCC(c2nc(N(C)C)ncc2-c2cccc(F)c2)C1 (stereo not given) | -1.35
90 | CN1CCN(C2COC3(CCN(Cc4ccsc4)CC3)C2)CC1 (stereo not given) | -10.7
91 | Cc1cccc(=O)n1CCC(=O)N1CC[C@](C)(O)[C@H](C)C1 | -97.5
92 | Clc1ccc2cccnc2c1CN1CCCCC1Cn1cncn1 (stereo not given) | 48.2
93 | c1cncc(COCC2CC[C@H]3[C@H](CCN3CC3CCOCC3)O2)c1 (stereo not given in full) | -5.45
94 | CCOC(=O)[C@H]1[C@@H](O)C(=O)N(C)C12CCN(C(=O)c1ccccc1)CC2 | -32.3
95 | COc1cc(NCc2ncc[nH]2)ccc1Br | -173
96 | CN(C)c1ncc(CNC(=O)Nc2ccccc2C(F)(F)F)n1C | -113
97 | CN1CCN(C[C@@H]2OC[C@H]3CN(Cc4cccc(F)c4)CC[C@H]32)CC1 | 19.2
98 | CNC(=O)c1cnc(C=Cc2cc(OC)c(O)c(OC)c2)s1 | -64.8
99 | Cn1cnc2c(N3CCCC3)nc(C3CCNCC3)cc21 | -31.4
100 | CNC(=O)N1CCC2(CC1)c1ncc(-c3cccc(F)c3)n1CCN2C | -74
101 | COc1cccc(CNC2CCSC2)c1OC (stereo not given) | -18.4
102 | c1ccc2c(c1)nnn2CCCNC1CCOC2(CCOCC2)C1 (stereo not given) | -4.37
103 | Cc1cc(-c2cnc(N3CCN(C)CC3)nc2C(C)C)on1 | 52.5
104 | Nc1ncc(-c2ccc(F)cc2)c(C2CCCNC2)n1 (stereo not given) | 50.3
105 | CC(C)c1nsc(N2CCCOCC2)n1 | -47.6
